Reference: the supplement of paper PMC11732987, “Enantioselective OTUD7B fragment discovery through chemoproteomics screening and high-throughput optimisation” (Communications Chemistry, 2025)

Assays:
Test in all cases: log2 ratio of Biotin-Ahx-Ub-VS probe labelling (fragment/DMSO); higher = less target engagement (more negative = stronger competition), active = hit call of the paper (q ≤ 0.05, log2 ratio ≤ -1)
Conditions in all cases: compound concentration: 200 uM; treatment time: 3 h
ALG13 = molecular target: T1, ALG13 (UniProt Q9NP73)
T1 sequence (whole entry): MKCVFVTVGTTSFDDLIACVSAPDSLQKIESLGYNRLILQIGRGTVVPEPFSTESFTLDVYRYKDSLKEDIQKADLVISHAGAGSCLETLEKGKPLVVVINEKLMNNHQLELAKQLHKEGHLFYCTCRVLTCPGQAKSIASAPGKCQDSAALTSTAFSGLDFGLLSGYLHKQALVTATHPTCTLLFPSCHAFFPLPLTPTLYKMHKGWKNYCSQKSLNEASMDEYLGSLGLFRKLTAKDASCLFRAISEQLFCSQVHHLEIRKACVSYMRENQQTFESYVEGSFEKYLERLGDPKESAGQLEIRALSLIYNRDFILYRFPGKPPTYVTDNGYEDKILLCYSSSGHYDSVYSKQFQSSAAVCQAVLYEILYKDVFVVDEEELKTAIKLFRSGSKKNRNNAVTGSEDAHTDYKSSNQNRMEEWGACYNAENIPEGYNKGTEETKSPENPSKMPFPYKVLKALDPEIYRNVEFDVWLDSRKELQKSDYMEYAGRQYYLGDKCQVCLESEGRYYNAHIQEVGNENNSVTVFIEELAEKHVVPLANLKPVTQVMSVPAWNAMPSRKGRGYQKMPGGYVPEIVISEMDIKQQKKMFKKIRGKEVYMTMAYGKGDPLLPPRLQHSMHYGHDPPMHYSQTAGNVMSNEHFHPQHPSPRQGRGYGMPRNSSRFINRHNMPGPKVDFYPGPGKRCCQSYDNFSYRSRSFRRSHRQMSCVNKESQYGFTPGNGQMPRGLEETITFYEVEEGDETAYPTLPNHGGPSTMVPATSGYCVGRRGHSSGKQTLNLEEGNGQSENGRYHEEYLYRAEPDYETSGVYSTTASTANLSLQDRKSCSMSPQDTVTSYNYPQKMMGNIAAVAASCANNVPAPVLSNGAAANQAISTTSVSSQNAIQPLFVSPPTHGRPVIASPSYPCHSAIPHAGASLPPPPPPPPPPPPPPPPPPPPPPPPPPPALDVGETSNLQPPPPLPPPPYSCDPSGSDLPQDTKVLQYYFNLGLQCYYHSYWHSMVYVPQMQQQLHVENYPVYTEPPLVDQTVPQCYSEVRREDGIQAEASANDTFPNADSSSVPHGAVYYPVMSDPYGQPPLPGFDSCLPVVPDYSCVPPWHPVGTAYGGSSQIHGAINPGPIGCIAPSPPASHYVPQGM
Outline: (§1)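 Using Biotin-Ahx-Ub-VS at 0.5 µM final for 1 h, DUBs were labelled in HEK293T lysate (495 µg per sample) that had first been treated in triplicate with fragment at 200 µM or vehicle for 3 h. NeutrAvidin enrichment, LysC and trypsin digestion and diaPASEF LC-MS/MS followed. Spectronaut label-free quantities were global-median-normalised. Values are average log2 fragment/vehicle ratios by unpaired t-test, using proteins with ≥2 unique peptides.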

ATXN3 = ATXN3 (UniProt P54252)
Outline: as §1

BAP1 = molecular target: T2, BAP1 (UniProt Q92560)
T2 sequence (whole entry): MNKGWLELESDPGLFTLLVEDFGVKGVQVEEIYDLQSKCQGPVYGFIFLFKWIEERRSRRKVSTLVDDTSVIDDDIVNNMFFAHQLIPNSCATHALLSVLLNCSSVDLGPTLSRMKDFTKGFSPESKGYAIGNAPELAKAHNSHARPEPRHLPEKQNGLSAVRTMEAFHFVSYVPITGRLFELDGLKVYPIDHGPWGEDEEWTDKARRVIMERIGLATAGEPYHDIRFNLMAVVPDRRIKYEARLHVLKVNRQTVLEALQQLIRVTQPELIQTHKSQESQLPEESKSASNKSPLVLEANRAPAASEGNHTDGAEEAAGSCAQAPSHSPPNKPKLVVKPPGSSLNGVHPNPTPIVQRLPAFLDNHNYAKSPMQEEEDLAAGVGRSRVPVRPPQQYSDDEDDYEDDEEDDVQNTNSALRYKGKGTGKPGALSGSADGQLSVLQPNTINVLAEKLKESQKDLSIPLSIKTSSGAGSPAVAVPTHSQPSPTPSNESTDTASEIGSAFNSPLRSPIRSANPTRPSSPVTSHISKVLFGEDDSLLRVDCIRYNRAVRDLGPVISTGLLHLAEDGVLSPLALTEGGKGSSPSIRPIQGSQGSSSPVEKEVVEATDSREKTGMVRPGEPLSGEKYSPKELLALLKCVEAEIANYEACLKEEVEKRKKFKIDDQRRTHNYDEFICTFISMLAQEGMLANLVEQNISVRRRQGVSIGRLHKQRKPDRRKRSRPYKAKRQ
Outline: as §1

EIF3F = EIF3F (UniProt O00303)
Outline: as §1

EIF3H = EIF3H (UniProt O15372)
Outline: as §1

FAM105A = molecular target: T3, FAM105A (UniProt Q9NUU6)
T3 sequence (whole entry): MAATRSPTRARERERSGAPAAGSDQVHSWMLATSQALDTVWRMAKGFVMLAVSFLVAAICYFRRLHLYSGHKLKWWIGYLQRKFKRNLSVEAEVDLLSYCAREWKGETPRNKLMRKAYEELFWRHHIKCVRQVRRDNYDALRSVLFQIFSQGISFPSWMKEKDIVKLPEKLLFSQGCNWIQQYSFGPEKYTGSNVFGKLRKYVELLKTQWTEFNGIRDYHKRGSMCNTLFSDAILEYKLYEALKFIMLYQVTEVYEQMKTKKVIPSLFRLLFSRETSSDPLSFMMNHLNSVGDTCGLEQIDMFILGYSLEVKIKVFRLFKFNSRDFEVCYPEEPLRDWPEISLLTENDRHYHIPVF
Outline: as §1

OTUB1 = OTUB1 (UniProt Q96FW1)
Outline: as §1

OTUD4 = molecular target: T4, OTUD4 (UniProt Q01804)
T4 sequence (whole entry): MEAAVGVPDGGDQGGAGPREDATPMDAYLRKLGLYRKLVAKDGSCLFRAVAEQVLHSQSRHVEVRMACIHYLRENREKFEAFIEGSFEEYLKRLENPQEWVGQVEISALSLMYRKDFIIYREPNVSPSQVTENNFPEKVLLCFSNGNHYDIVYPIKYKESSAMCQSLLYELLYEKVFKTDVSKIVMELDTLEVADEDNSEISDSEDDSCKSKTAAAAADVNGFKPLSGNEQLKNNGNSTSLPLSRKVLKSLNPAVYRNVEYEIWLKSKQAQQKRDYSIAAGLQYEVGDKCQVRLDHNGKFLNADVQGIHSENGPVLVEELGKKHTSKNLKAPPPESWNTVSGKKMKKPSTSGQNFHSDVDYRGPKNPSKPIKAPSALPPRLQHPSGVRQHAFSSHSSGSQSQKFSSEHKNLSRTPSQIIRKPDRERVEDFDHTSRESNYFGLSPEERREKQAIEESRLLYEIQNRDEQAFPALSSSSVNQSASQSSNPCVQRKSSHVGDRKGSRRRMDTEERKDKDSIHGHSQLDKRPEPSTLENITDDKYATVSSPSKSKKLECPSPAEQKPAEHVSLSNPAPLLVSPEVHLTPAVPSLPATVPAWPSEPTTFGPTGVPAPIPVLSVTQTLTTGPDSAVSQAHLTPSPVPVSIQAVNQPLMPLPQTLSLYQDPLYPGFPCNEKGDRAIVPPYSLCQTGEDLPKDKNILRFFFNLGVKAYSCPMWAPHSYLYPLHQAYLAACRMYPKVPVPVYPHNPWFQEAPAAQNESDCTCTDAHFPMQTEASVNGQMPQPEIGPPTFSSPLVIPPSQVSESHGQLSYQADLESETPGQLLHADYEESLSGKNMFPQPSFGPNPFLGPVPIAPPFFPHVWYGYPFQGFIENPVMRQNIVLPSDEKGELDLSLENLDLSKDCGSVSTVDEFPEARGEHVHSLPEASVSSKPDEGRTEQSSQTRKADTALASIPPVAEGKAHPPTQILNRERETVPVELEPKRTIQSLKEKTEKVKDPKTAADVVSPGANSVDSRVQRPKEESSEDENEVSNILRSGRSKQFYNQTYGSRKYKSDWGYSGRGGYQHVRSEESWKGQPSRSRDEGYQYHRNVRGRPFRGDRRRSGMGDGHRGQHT
Outline: as §1

OTUD5 = molecular target: T5, OTUD5 (UniProt Q96G74)
T5 sequence (whole entry): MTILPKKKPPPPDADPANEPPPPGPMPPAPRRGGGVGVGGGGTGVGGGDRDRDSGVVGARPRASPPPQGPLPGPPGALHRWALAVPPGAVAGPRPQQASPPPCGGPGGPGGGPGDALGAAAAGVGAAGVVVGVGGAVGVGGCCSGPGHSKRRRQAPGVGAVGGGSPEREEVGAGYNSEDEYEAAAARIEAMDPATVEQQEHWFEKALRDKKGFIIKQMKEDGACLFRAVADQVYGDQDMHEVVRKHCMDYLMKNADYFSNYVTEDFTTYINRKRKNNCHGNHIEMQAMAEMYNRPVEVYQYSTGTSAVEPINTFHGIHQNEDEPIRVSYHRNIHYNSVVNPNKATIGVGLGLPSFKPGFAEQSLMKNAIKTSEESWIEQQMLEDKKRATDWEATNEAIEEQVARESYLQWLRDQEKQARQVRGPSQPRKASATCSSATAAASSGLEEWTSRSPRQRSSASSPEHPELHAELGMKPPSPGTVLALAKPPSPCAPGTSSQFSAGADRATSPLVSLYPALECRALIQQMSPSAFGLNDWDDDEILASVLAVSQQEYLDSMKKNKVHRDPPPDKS
Outline: as §1

Measured: log2 ratio of Biotin-Ahx-Ub-VS probe labelling

OTUB1, sequence (Q96FW1 whole entry): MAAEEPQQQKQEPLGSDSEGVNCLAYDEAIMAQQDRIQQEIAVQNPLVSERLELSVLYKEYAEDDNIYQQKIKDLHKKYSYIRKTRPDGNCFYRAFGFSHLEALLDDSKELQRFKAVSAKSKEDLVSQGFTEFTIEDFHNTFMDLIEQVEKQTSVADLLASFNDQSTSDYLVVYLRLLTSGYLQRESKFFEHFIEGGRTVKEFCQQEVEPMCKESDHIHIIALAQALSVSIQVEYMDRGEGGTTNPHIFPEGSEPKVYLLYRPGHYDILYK
EIF3H, sequence (O15372 whole entry): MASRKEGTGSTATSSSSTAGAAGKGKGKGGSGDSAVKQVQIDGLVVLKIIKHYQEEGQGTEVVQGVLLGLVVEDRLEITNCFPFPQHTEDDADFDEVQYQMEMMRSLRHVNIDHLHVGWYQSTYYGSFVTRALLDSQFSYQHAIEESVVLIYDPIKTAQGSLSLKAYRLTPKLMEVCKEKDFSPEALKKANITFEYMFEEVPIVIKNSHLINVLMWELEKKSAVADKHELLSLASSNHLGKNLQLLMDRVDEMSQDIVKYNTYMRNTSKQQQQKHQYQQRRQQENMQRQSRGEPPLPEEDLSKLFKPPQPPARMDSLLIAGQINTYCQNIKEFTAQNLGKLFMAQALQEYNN
ATXN3, sequence (P54252 whole entry): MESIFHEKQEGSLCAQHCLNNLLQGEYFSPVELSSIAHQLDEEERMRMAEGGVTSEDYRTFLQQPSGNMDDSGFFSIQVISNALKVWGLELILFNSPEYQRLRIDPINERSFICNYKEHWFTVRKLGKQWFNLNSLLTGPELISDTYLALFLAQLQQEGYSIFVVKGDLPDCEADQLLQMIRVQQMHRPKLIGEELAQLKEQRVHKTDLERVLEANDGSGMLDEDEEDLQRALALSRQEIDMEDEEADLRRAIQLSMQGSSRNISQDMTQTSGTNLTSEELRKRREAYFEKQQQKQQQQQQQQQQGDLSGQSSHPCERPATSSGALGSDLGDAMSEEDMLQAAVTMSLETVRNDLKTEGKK
EIF3F, sequence (O00303 whole entry): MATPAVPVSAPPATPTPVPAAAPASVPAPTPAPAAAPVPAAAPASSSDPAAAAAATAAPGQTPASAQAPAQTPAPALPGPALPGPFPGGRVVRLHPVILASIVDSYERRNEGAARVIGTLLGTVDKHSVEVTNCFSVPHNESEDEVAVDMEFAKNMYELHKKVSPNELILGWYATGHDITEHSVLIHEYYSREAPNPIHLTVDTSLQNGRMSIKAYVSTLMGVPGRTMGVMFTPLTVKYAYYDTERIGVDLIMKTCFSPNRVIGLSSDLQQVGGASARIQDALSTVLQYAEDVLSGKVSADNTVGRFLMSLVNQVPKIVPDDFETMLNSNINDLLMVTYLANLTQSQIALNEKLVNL

Cc1cccc(NC(=O)[C@@H]2CCCN2C(=O)CCl)n1
inactive: ALG13 0.103 | ATXN3 -0.532 | BAP1 -0.719 | EIF3F -0.372 | EIF3H 0.0856 | FAM105A 0.18 | OTUB1 -0.512 | OTUD4 -0.432 | OTUD5 -0.514
